Records with an inconclusive call do not appear. Activity calls are given as the source filed them. How the source made its calls: active means hit-call score of the fitted dose curve at least 0.9, where 1 is the maximum; inconclusive means response in the unintended direction; inactive means score below 0.9.
Each compound was assayed against sheep Cyclooxygenase-2 (Cox2), PTGS2 (gene 443460) (UniProt P79208) (assay: NVS_ENZ_oCOX2: NovaScreen (NVS) Enzymatic Assay for sheep Cyclooxygenase-2 (Cox2) (AID 2283231)).
Chain of sheep Cyclooxygenase-2 (Cox2), PTGS2 (gene 443460) (P79208 whole entry, looked up): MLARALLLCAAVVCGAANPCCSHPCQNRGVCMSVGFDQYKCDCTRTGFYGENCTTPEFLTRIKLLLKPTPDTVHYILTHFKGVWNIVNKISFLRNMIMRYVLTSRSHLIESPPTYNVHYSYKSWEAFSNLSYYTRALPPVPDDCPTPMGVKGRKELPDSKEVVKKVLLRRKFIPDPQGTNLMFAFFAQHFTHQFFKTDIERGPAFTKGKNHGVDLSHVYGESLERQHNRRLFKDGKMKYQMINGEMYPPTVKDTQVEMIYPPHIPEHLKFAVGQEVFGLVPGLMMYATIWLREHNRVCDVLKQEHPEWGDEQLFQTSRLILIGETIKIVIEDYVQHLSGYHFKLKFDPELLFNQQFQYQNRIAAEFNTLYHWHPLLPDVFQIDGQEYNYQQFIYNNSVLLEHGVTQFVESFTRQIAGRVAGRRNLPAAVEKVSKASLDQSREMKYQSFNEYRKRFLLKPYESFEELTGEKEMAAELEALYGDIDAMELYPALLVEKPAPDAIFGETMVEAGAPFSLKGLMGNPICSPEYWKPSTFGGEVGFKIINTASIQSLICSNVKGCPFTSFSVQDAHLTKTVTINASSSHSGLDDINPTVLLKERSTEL
Summary of the method: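 Ovine placental enzyme, cell-free; chemical added, 0.66 h, absorbance (colorimetric). Screen 25 uM in duplicate; ≥threshold hits titrated, top 50 uM. Inhibition = signal loss vs DMSO.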
For CC(C)(C)c1cc(O)ccc1O, the AC50 was 6.85 µM (active).
With COc1cc(OC)nc(NC(=O)NS(=O)(=O)c2ncccc2C(=O)N(C)C)n1 the outcome was “inactive”.
With CC(C)(OO)c1ccccc1 the AC50 was 6.28 µM (active).
With CC12CC1(C)C(=O)N(c1cc(Cl)cc(Cl)c1)C2=O (stereo unspecified) the AC50 was 3.77 µM (active).

These compounds were tested against sheep Cyclooxygenase-1 (Cox1), PTGS1 (gene 443551) (UniProt P05979) (assay: NVS_ENZ_oCOX1: NovaScreen (NVS) Enzymatic Assay for sheep Cyclooxygenase-1 (Cox1) (AID 2283239);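 further: actives reduce cyclooxygenase activity so potencies are for inhibitors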).
Chain of sheep Cyclooxygenase-1 (Cox1), PTGS1 (gene 443551) (P05979 whole entry, looked up): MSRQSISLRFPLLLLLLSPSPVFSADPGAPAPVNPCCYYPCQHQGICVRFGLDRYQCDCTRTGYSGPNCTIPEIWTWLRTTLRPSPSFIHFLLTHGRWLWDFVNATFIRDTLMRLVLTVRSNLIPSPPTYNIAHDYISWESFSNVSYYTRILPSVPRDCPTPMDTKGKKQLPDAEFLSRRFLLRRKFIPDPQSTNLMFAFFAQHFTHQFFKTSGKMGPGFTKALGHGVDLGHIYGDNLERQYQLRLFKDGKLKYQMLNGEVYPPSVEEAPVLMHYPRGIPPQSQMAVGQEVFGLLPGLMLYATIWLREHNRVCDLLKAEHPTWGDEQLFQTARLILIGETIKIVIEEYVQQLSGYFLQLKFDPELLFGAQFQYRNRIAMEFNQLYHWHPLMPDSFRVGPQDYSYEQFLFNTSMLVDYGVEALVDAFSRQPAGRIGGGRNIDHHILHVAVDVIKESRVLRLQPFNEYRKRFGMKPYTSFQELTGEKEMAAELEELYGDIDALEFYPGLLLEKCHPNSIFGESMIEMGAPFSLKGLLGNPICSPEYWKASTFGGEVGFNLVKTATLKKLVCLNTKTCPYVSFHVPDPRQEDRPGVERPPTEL
Summary of the method: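 Tested in duplicate at 25 uM, then in concentration series if active, against seminal vesicle extract from sheep. Enzyme activity was measured colorimetrically at 0.66 hour and normalised to DMSO.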
ClC(Cl)=C(Cl)C(Cl)=C(Cl)Cl was tested, and the outcome was “inactive”.
For Cl/C=C\C[N+]12CN3CN(CN(C3)C1)C2, the AC50 was 5.46 µM (active).
With CC(C)(C)c1cc(O)ccc1O the AC50 was 11 µM (active).
With CCOC(=O)Nc1cccc(OC(=O)Nc2ccccc2)c1 the AC50 was 8.56 µM (active).
With COc1cc(OC)nc(NC(=O)NS(=O)(=O)c2ncccc2C(=O)N(C)C)n1 the AC50 was 7.06 µM (active).
In the case of CC(C)(OO)c1ccccc1, the AC50 was 2.76 µM (active).
With CCOC(=O)/C=C(C)/C=C/C[C@@H](C)CCCC(C)C the AC50 was 31.3 µM (active).
In the case of Oc1ccc(-c2ccccc2)cc1, the outcome was “inactive”.
In the case of ClCCBr, the outcome was “inactive”.
With O=[N+]([O-])c1ccc2c3c(cccc13)CC2 the AC50 was 18.9 µM (active).
Nc1ccc(-c2ccc(N)c(Cl)c2)cc1Cl was tested, and the AC50 was 1.64 µM (active).
Nc1cccc2ccccc12 was tested, and the AC50 was 13.6 µM (active).
With CC(=O)C(Cl)C(=O)N(C)C (stereo unspecified) the outcome was “inactive”.
For CC12CC1(C)C(=O)N(c1cc(Cl)cc(Cl)c1)C2=O (stereo unspecified), the outcome was “inactive”.
In the case of CCCCCCCCCl, the AC50 was 0.0723 µM (active).
In the case of OCc1ccco1, the AC50 was 6.01 µM (active).
For COC(=O)Cc1ccccc1, the outcome was “inactive”.

From PubChem BioAssay (EPA / NIEHS)
